# Reference: PubChem BioAssay
# Results filed as inconclusive are left out. The source made the active and inactive calls.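 How the source made its calls, unless noted: active means normalized viability below 100% at a tested concentration; inactive means the rest.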
# Experiments:
# [1] = viability loss in pontine glioma line – cell-based, SU-DIPG-XVII, MIPE5.0, CellTiter-Glo, qHTS, dose response (AID 1347060; cut-off not given, nearly all actives have AC50 up to about 26 µM); conditions: CellTiter-Glo ATP luminescence
# [2] = viability loss in pontine glioma line – cell-based, SU-DIPG-XXV, MIPE5.0, CellTiter-Glo, qHTS, dose response (AID 1347065; cut-off not given, nearly all actives have AC50 up to about 26 µM;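 further: cells exposed to compound for 48 hours before ATP readout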); conditions: CellTiter-Glo ATP luminescence
# [3] = growth inhibition of DIPG cells – cell-based, MIPE5.0 library, qHTS (AID 1347068; cut-off not given, nearly all actives have IC50 up to about 30 µM); conditions: SU-DIPG-XXV viability
# [4] = viability loss with induced miR-34 in A549 – imaging, A549 dox-inducible miR-34, nuclei and caspase counts, primary screen (AID 1347080;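 active means compounds whose cell count with miR-34 switched on is under 0.7 times the count with it off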); conditions: A549 miR-34 inducible, Hoechst nuclei count, 48 h
# [5] = MELAS cybrid and Rieske KO viability enhancers – cell-based, MELAS cybrids, Rieske KO mouse fibroblasts, CellTiter-Glo, primary screen (AID 1508586;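 active means mean z-score across replicates of 1.96 or higher in either the MELAS or the Rieske mutant cell line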;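 further: z relative to plate mean and SD of compound and empty wells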); conditions: low glucose
# [6] = drug combination growth inhibition, ovarian cancer – cell-based, oncology-focused library, rucaparib conditional, profiling panel (AID 1508598); conditions: patient-derived ovarian cancer cells, CellTiter-Glo viability, 144 h, stronger effect = lower value
# [7] = growth inhibition, single agent or in combination, cell-based, chromothripsis tumors, cisplatin or BGB combos (AID 1671449; in the data active means inhibition above about 80%;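 further: cells exposed for 96 hours; 0% = vehicle DMSO and 100% = killing by high DMSO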); conditions: LFS_MB_P medulloblastoma cells
# [8] = growth inhibition, single agent and combos, cell-based, chromothripsis tumors, cisplatin or BGB combos (AID 1671450; in the data active means inhibition above about 80%;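 further: cells exposed to compound for four days; 0% = vehicle DMSO and 100% = cell killing by high DMSO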); conditions: HDN33 neuroblastoma cells, stronger effect = higher value
# [9] = growth inhibition, single agents and combos, ICB984, cell-based, cisplatin or BGB combos, synergistic combos for chromothripsis tumors (AID 1671451; call rule not given here;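 further: cells exposed for 96 hours before readout; 0% = vehicle DMSO and 100% = killing by high DMSO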); conditions: ICB984 medulloblastoma cells, drug combinations, stronger effect = higher value
# [10] = growth inhibition, single agents and combos, LFS_MB_1R, cell-based, cisplatin or BGB combos, synergistic combos for chromothripsis tumors (AID 1671452; in the data active means inhibition above about 80%;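 further: cells exposed for 96 hours before readout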); conditions: LFS_MB_1R medulloblastoma cells, stronger effect = higher value
# [11] = growth inhibition, single agents and combos, HTB85, cell-based, BGB or cisplatin IC20 combos, synergistic combos for chromothripsis tumors (AID 1671453; in the data active means inhibition above about 80%;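 further: cells exposed for 96 hours before readout; 0% = vehicle DMSO and 100% = high DMSO killing control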); conditions: HTB85 osteosarcoma cells, drug combinations, stronger effect = higher value
# [12] = growth inhibition, single agents and combos, CRL2098, cell-based, BGB or cisplatin IC20 combos, synergistic combos for chromothripsis tumors (AID 1671454; in the data active means inhibition above about 80%;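 further: cells exposed for 96 h before readout; 0% = vehicle DMSO and 100% = killing by high DMSO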); conditions: CRL2098 osteosarcoma cells, drug combinations, stronger effect = higher value
# [13] = growth inhibition, single agents and combos, HD-MB03, cell-based, BGB or cisplatin IC20 combos, synergistic combos for chromothripsis tumors (AID 1671455; in the data active means inhibition above about 83%;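 further: 0% = vehicle DMSO and 100% = high DMSO as cytotoxic control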); conditions: HD-MB03 medulloblastoma cells, stronger effect = higher value
# [14] = growth inhibition, single agents and combos, UWB1.289, cell-based, BGB or cisplatin combos, synergistic combos for chromothripsis tumors (AID 1671456; in the data active means inhibition above about 80%;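 further: cells exposed to compound for four days; 0% = vehicle DMSO and 100% = killing by high DMSO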); conditions: UWB1.289 ovarian carcinoma cells, stronger effect = higher value
# [15] = growth inhibition, single agents and combos, LFS_MB_2R, cell-based, cisplatin combos, synergistic combos for chromothripsis tumors (AID 1671457; in the data active means inhibition above about 80%;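 further: cells exposed to compound for four days before readout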); conditions: LFS_MB_2R medulloblastoma cells, stronger effect = higher value
# [16] = growth inhibition, MDA-MB-436, cell-based, BGB or cisplatin combos, synergistic combos for chromothripsis tumors (AID 1671458; call rule not given here;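 further: cells exposed for 96 hours; 0% = vehicle DMSO and 100% = killing by high DMSO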); conditions: MDA-MB-436 breast carcinoma growth inhibition, drug combinations, stronger effect = higher value
# [17] = UWB1.289_BRCA1 ovarian cancer growth, cell-based, BGB or cisplatin combinations (AID 1671459; in the data active means inhibition above about 80%); conditions: UWB1.289 BRCA1 ovarian carcinoma, drug combinations, stronger effect = higher value
# [18] = drug combination toxicity in non-malignant astrocytes – cell-based, BGB or cisplatin IC20 combos, cytotoxicity control for chromothriptic childhood tumor combination screen (AID 1671460; in the data active means inhibition above about 80%;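 further: cells exposed to compounds for 96 hours before viability readout; 0% = vehicle and 100% = killing control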); conditions: Human astrocytes, viability inhibition, drug combinations, at 0.5 µM, stronger effect = higher value
# [19] = BT084 cell growth, single and combined drugs, ICGC_MB145, cisplatin and BGB IC40 combos (AID 1671461; in the data active means inhibition above about 80%;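 further: cells exposed to drugs for 96 hours; 0% = vehicle DMSO and 100% = high DMSO full killing control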); conditions: BT084 medulloblastoma cells, drug combinations, stronger effect = higher value
# [20] = RCMB18 cell growth, single agent and combined, cisplatin and BGB IC40 combos (AID 1671462; in the data active means inhibition above about 80%;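 further: cells exposed to compound for four days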); conditions: RCMB18 medulloblastoma cells, stronger effect = higher value
# [21] = CRL1545 cell growth, single agent and combined, cisplatin and BGB IC20 combos (AID 1671464; in the data active means inhibition above about 80%;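 further: cells exposed to compound for 96 hours before readout; 0% = vehicle DMSO and 100% = high DMSO killing control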); conditions: CRL1545 osteosarcoma cells, stronger effect = higher value
# [22] = measured here: combination with BGB IC40, at 0.05 µM
# [23] = measured here: with BGB IC20 combination, at 0.5 µM
# [24] = measured here: with cisplatin IC20 combination, at 0.5 µM
# [25] = measured here: combination with cisplatin, at 0.5 µM
# [26] = measured here: combination with cisplatin, at 5 µM
compound,measurement,setting,value
COc1ccc(-n2c(SCCCN3C(=O)c4cccc5cccc(c45)C3=O)nnc2-c2ccncc2)cc1,outcome,[1],inactive
same,outcome,[2],inactive
same,outcome,[3],inactive
same,fold change,"[4]; stronger effect = lower value, cell number ratio, induced over uninduced",0.884 (inactive)
same,fold change,[4]; measured here: relative caspase fold change +Dox/-Dox,0.42
same,cell count,"[4]; measured here: total cells with miR-34 induction, stronger effect = lower value",6580
same,cell count,[4]; measured here: total cells without miR-34 induction,7440
same,z-score,"[5]; MELAS cybrid survival, CellTiter-Glo 48 h, stronger effect = higher value",-0.376 (inactive)
same,z-score,"[5]; Rieske KO mouse fibroblast survival, CellTiter-Glo 72 h",1.13
same,viability,"[6]; at 0.000305 µM, OCI-C5x cells, with rucaparib 10 µM, 100% = cells with rucaparib alone",118% (inactive)
same,viability,"[6]; at 0.000305 µM, OCI-C5x cells, without rucaparib",116% (inactive)
same,viability,"[6]; at 0.000305 µM, OCI-P5x cells, with rucaparib 20 µM, 100% = cells with rucaparib alone",101% (inactive)
same,viability,"[6]; at 0.000305 µM, OCI-P5x cells, without rucaparib",100% (inactive)
same,viability,"[6]; at 0.00122 µM, OCI-C5x cells, with rucaparib 10 µM, 100% = cells with rucaparib alone",120% (inactive)
same,viability,"[6]; at 0.00122 µM, OCI-C5x cells, without rucaparib",121% (inactive)
same,viability,"[6]; at 0.00122 µM, OCI-P5x cells, with rucaparib 20 µM, 100% = cells with rucaparib alone",101% (inactive)
same,viability,"[6]; at 0.00122 µM, OCI-P5x cells, without rucaparib",99.9% (active)
same,viability,"[6]; at 0.00488 µM, OCI-C5x cells, with rucaparib 10 µM, 100% = cells with rucaparib alone",117% (inactive)
same,viability,"[6]; at 0.00488 µM, OCI-C5x cells, without rucaparib",117% (inactive)
same,viability,"[6]; at 0.00488 µM, OCI-P5x cells, with rucaparib 20 µM, 100% = cells with rucaparib alone",94.7% (active)
same,viability,"[6]; at 0.00488 µM, OCI-P5x cells, without rucaparib",104% (inactive)
same,viability,"[6]; at 0.0195 µM, OCI-C5x cells, with rucaparib 10 µM, 100% = cells with rucaparib alone",125% (inactive)
same,viability,"[6]; at 0.0195 µM, OCI-C5x cells, without rucaparib",121% (inactive)
same,viability,"[6]; at 0.0195 µM, OCI-P5x cells, with rucaparib 20 µM, 100% = cells with rucaparib alone",102% (inactive)
same,viability,"[6]; at 0.0195 µM, OCI-P5x cells, without rucaparib",101% (inactive)
same,viability,"[6]; at 0.0781 µM, OCI-C5x cells, with rucaparib 10 µM, 100% = cells with rucaparib alone",125% (inactive)
same,viability,"[6]; at 0.0781 µM, OCI-C5x cells, without rucaparib",118% (inactive)
same,viability,"[6]; at 0.0781 µM, OCI-P5x cells, with rucaparib 20 µM, 100% = cells with rucaparib alone",95.3% (active)
same,viability,"[6]; at 0.0781 µM, OCI-P5x cells, without rucaparib",98.1% (active)
same,viability,"[6]; at 0.313 µM, OCI-C5x cells, with rucaparib 10 µM, 100% = cells with rucaparib alone",138% (inactive)
same,viability,"[6]; at 0.313 µM, OCI-C5x cells, without rucaparib",130% (inactive)
same,viability,"[6]; at 0.313 µM, OCI-P5x cells, with rucaparib 20 µM, 100% = cells with rucaparib alone",95.5% (active)
same,viability,"[6]; at 0.313 µM, OCI-P5x cells, without rucaparib",77.9% (active)
same,viability,"[6]; at 1.25 µM, OCI-C5x cells, with rucaparib 10 µM, 100% = cells with rucaparib alone",129% (inactive)
same,viability,"[6]; at 1.25 µM, OCI-C5x cells, without rucaparib",128% (inactive)
same,viability,"[6]; at 1.25 µM, OCI-P5x cells, with rucaparib 20 µM, 100% = cells with rucaparib alone",89.8% (active)
same,viability,"[6]; at 1.25 µM, OCI-P5x cells, without rucaparib",77.7% (active)
same,viability,"[6]; at 5 µM, OCI-C5x cells, with rucaparib 10 µM, 100% = cells with rucaparib alone",113% (inactive)
same,viability,"[6]; at 5 µM, OCI-C5x cells, without rucaparib",123% (inactive)
same,viability,"[6]; at 5 µM, OCI-P5x cells, with rucaparib 20 µM, 100% = cells with rucaparib alone",98.5% (active)
same,viability,"[6]; at 5 µM, OCI-P5x cells, without rucaparib",86.5% (active)
same,inhibition,"[7]; at 0.5 µM, stronger effect = higher value",9.82% (inactive)
same,inhibition,"[7]; measured here: combination with BGB IC20, at 0.005 µM",9.58%
same,inhibition,"[7]; measured here: combination with BGB IC40, at 0.005 µM",-35.2%
same,inhibition,[7]; [22],-11%
same,inhibition,"[7]; measured here: combination with cisplatin, at 0.5 µM, stronger effect = higher value",82.2%
same,inhibition,"[7]; measured here: combination with cisplatin, at 5 µM, stronger effect = higher value",-43.7%
same,inhibition,"[8]; BGB combo, at 5 µM",-3.81%
same,inhibition,[8]; at 0.5 µM,4% (inactive)
same,inhibition,"[8]; cisplatin combo, at 5 µM",14.9%
same,inhibition,[8]; [23],-3.11%
same,inhibition,[8]; [24],10.7%
same,inhibition,"[8]; single agent, at 5 µM",26.4%
same,inhibition,"[9]; BGB IC20 combo, at 0.005 µM",-14.7%
same,inhibition,"[9]; BGB IC40 combo, at 0.005 µM",-33.9%
same,inhibition,"[9]; BGB IC40 combo, at 0.05 µM",-28.6%
same,inhibition,[9]; at 0.5 µM,-17.9% (inactive)
same,inhibition,"[9]; cisplatin combo, at 0.05 µM",-33.7%
same,inhibition,"[9]; cisplatin combo, at 0.5 µM",-25.4%
same,inhibition,"[9]; cisplatin combo, at 5 µM",-32.6%
same,inhibition,"[9]; measured here: 5 uM single agent, at 5 µM",-15.5%
same,inhibition,[10]; at 0.5 µM,-13.2% (inactive)
same,inhibition,[10]; [22],-35.9%
same,inhibition,[10]; [25],-19.9%
same,inhibition,[10]; [26],-31.3%
same,inhibition,[11]; at 0.5 µM,-0.55% (inactive)
same,inhibition,"[11]; measured here: with BGB IC20, at 0.5 µM",6.74%
same,inhibition,"[11]; measured here: with BGB IC20, at 5 µM",0.541%
same,inhibition,"[11]; measured here: with cisplatin IC20, at 0.5 µM",-17.9%
same,inhibition,"[11]; measured here: with cisplatin IC20, at 5 µM",-0.549%
same,inhibition,"[11]; single agent, at 5 µM",19.7%
same,inhibition,[12]; at 0.5 µM,-27.6% (inactive)
same,inhibition,"[12]; measured here: combination with BGB at IC20, at 0.5 µM",-23.3%
same,inhibition,"[12]; measured here: combination with cisplatin at IC20, at 0.5 µM",-22.2%
same,inhibition,[13]; at 0.5 µM,-0.19% (inactive)
same,inhibition,"[13]; measured here: combo with BGB at IC20, at 0.5 µM",-1.2%
same,inhibition,"[13]; measured here: combo with cisplatin at IC20, at 0.5 µM",6.56%
same,inhibition,[14]; at 0.5 µM,1.01% (inactive)
same,inhibition,"[14]; measured here: inhibition with BGB combination, at 0.05 µM",-4.64%
same,inhibition,"[14]; measured here: inhibition with cisplatin combination, at 0.05 µM",-4.19%
same,inhibition,[15]; at 0.5 µM,-15% (inactive)
same,inhibition,[15]; [25],-8.95%
same,inhibition,[15]; [26],-20.5%
same,inhibition,[16]; at 0.5 µM,-5.31% (inactive)
same,inhibition,"[16]; measured here: BGB combination, at 0.5 µM",-12%
same,inhibition,"[16]; measured here: BGB combination, at 5 µM",-10.9%
same,inhibition,"[16]; measured here: cisplatin combination, at 0.5 µM",-2.01%
same,inhibition,"[16]; measured here: cisplatin combination, at 5 µM",-2.78%
same,inhibition,"[17]; BGB combination, concentration series, at 5 µM",7.08%
same,inhibition,[17]; at 0.5 µM,1.18% (inactive)
same,inhibition,"[17]; cisplatin combination, concentration series, at 5 µM",13.2%
same,inhibition,[18],16% (inactive)
same,inhibition,[18]; measured here: combo with BGB IC20,24.6%
same,inhibition,[18]; measured here: combo with cisplatin IC20,15.9%
same,inhibition,[19]; at 0.5 µM,3.66% (inactive)
same,inhibition,"[19]; cisplatin combination, at 0.5 µM",8.14%
same,inhibition,"[19]; cisplatin combination, at 5 µM",-2.96%
same,inhibition,"[19]; measured here: BGB IC40 combination 0.05 uM, at 0.05 µM",15.7%
same,inhibition,"[19]; single agent, at 5 µM",-22%
same,inhibition,[20]; at 0.5 µM,-7.05% (inactive)
same,inhibition,"[20]; cisplatin combo, at 5 µM",17.7%
same,inhibition,"[20]; measured here: BGB IC40 combination, at 0.05 µM",-27.1%
same,inhibition,[20]; [25],26.9%
same,inhibition,"[20]; single agent, at 5 µM",-22.4%
same,inhibition,[21]; at 0.5 µM,-5.28% (inactive)
same,inhibition,[21]; [23],-6.44%
same,inhibition,[21]; [24],-4.7%
same,inhibition,"[21]; single agent, at 0.05 µM",-13.5%
same,inhibition,"[21]; single agent, at 5 µM",7.92%
